Screening results as filed in PubChem BioAssay.
CendR NRP1 mod = modulators of CendR peptide binding to NRP-1, primary screen, biochemical, fluorescence polarization, uHTS. inhibition, % at 25 µM. Neuropilin-1 (Homo sapiens), O14786. AID 602438, 2012. 0.85% of 360,000 active. FAM-RPARPAR peptide binding to NRP-1;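 active = inhibition or corrected inhibition above about 18%, plus a signal ratio from 0.5 to 1.5, limit read from the data, passing the limit was not always enough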
PDI turbidity = inhibitors of human PDI, primary screen, biochemical, turbidity, single point, plate reader | PDI insulin aggregation turbidity, A650, 90 min | inhibition, % at 10 µM | 0.052% of 350,000 active;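 active = mean inhibition across replicates of 30% or more, whatever share of single replicates reach that level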
Target sequence (P07237 whole entry, looked up): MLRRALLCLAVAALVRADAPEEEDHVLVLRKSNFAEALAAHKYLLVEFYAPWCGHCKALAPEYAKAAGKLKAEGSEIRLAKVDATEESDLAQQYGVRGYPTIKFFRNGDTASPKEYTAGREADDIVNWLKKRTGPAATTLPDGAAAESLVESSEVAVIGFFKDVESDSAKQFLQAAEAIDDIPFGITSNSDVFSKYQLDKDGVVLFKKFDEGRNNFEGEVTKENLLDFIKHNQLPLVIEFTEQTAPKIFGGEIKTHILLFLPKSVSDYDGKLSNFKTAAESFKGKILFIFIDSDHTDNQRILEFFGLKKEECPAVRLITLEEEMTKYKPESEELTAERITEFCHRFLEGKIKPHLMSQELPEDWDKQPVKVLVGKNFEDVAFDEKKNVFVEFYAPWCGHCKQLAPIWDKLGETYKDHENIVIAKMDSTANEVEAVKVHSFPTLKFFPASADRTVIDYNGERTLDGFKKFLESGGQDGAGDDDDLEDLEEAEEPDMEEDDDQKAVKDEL
ARNT TACC3 PPI = disruptors of ARNT/TACC3 protein interaction, primary screen, biochemical, AlphaScreen, single concentration; inhibition, % at 9.99 µM; AlphaScreen His-ARNT PAS-B/GST-TACC3 binding, luminescence; TACC3 fragment carries E629A point mutation; 0.66% of 390,000 active; AID 623870, 2012;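 active = mean inhibition of replicates at least 50% and at least half of replicates each reaching 50%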;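 note: 0% = complete ARNT plus TACC3 wells and 100% = ARNT alone without TACC3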
ALR inh = inhibitors of human ALR sulfhydryl oxidase, primary screen, biochemical, H2O2 detection, HRP-luminol luminescence, single point. FAD-linked sulfhydryl oxidase ALR (Homo sapiens), P55789. purified ALR, DTT oxidation. inhibition, % (no concentration beside the values). 3.8% of 290,000 active. AID 485317, 2010;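 active = mean replicate inhibition above about 79%, with every replicate also reaching it, limit read from the data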
ERp5 inh = inhibitors of ERp5-driven insulin aggregation, primary screen, biochemical, turbidity, absorbance 650 nm, single point | Protein disulfide-isomerase A6 (Homo sapiens), Q15084 | inhibition, % at 9.99 µM | 0.05% of 350,000 active | 90 min | AID 651711, 2012;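 active = mean replicate inhibition above about 25%, with every replicate also reaching it, limit read from the data, passing the limit was not always enough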
PglD DTNB = C. jejuni PglD acetyltransferase inhibitors, primary screen, biochemical, DTNB colorimetric, single point; UDP-N-acetylbacillosamine N-acetyltransferase PglD (Campylobacter jejuni); purified PglD enzyme, DTNB colorimetric CoA detection; inhibition, % at 12.5 µM; 0.098% of 360,000 active; in the data active = inhibition above about 16%, passing the limit was not always enough
* marks the source's active call; other numbers are inactive results; nt = no result given. This excerpt belongs to a sample that is enriched for hits.

SMILES	CendR NRP1 mod	PDI turbidity	ARNT TACC3 PPI	ALR inh	ERp5 inh	PglD DTNB
O=C(C[C@@H]1C=C[C@@H](NC(=O)C2CCOCC2)[C@@H](CO)O1)Nc1nccs1	nt	nt	nt	nt	0	nt
CN(C)c1ccc(NC(=O)c2cc3c(=O)n4ccccc4nc3n2C)cc1	-19	-4	-8	82*	nt	1
O=C(C[C@H]1CC[C@H](NS(=O)(=O)c2ccccc2)[C@@H](CO)O1)NCCN1CCCCC1	nt	nt	1	nt	9	-2
C[C@@H]1CCCCO[C@@H](CN(C)Cc2ccc3c(c2)OCO3)[C@@H](C)CN([C@@H](C)CO)C(=O)c2cc(NC(=O)CCC(F)(F)F)ccc2O1	nt	nt	-1	nt	-1	3
Cc1ccc(NCc2nnc(SCC(=O)N(Cc3ccccc3)C(C)(C)C)o2)c(C)c1	4	3	2	8	nt	-1
COc1cc(/C=N/Nc2ccc([N+](=O)[O-])cn2)cc(OC)c1O	-4	8	nt	100*	-2	nt
Cc1ccc(-c2ccc3c(c2)O[C@@H](CN(C)C)[C@@H](C)CN([C@@H](C)CO)S3(=O)=O)cc1	nt	nt	-1	nt	3	1
COc1ccc(C2CC(c3ccccc3)=NN2c2ccc(N)cc2)cc1 (stereo unspecified)	-56	3	-29	-6	5	nt
C[C@H]1CN([C@@H](C)CO)C(=O)c2cc(C#Cc3cccc(F)c3)cnc2O[C@H]1CN(C)Cc1ccccn1	nt	nt	-5	nt	-3	7
COc1ccc(C(=O)N2C[C@H]3[C@@H](c4ccccc42)[C@@H](CO)N3Cc2ccc3c(c2)OCO3)cc1	nt	nt	3	nt	-1	3
C#CCOCCOCCOCCNc1nc(N2CCN(C(=O)[C@H](CCCCN)n3cc(CN)nn3)CC2)nc(N2CCN(C(=O)[C@H](CCCCN)n3cc(CN)nn3)CC2)n1	32*	23	14	-1	-7	-2
CCc1ccc(OC2=NS(=O)(=O)c3ccccc32)cc1	4	-6	nt	nt	8	nt
Cc1ccc(C)c(Sc2ccc(NC(=O)CCl)cc2)c1	nt	nt	nt	86*	7	nt
COc1ccc(C(=O)N2CCCC(Nc3ccc(F)c(F)c3)C2)c(OC)n1 (stereo unspecified)	13	7	-6	20	-32	-2
Cc1ccnc(SCC(=O)c2cccs2)n1	-14	0	-13	24	0	nt
CCc1nnc(N/N=C/c2ccc(O)c(OC)c2)n1N	-2	2	0	nt	8	2
O=C(O)CCCC(=O)N1CCc2cc(S(=O)(=O)N3CCc4ccccc43)ccc21	30*	nt	8	-21	4	4
COc1cc(CNc2ccc(N3CCOCC3)cc2)cc(Br)c1OC	-2	5	nt	98*	nt	nt
O=S(=O)(c1cc(O)ccc1O)c1cccc2c(S(=O)(=O)c3cc(O)ccc3O)cccc12	-10	6	6	93*	nt	-1
CCN(CC(=O)NCc1ccc(F)cc1)C(=O)/C=C/c1cccs1	-6	-4	1	1	2	nt
CC(C)(C)OC(=O)[C@H](CCCCN)NC(=O)c1nc[nH]c1C(=O)NCCCCCN	21*	2	-6	nt	-2	7
COc1ccc(NC(=O)CSc2nccn2C)cc1S(N)(=O)=O	-1	1	-4	99*	7	nt
Cc1ccc(S(=O)(=O)/N=C2/NC(=O)/C(=C\c3cc(Br)cc(Br)c3O)S2)cc1	140	1	1	99*	nt	-2
COc1ccc(Cl)cc1S(=O)(=O)N1CCN(c2ccc(F)cc2)CC1	29*	-2	3	9	nt	0
O=C(CCCc1c[nH]c2ccccc12)NCc1cccs1	8	1	-3	90*	-14	nt
